This excerpt belongs to a sample that is enriched for hits.
Integrin act MD: activates integrin-mediated alleviation for muscular dystrophy; alpha7betagal myoblasts, beta-gal FDG fluorescence, 48 h; Potency, µM (series often up to 38.3 µM), without a hit: top-dose activation, hits mostly activators; hit rate 0.064% among 350,000;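 further: potency means the concentration at half of the fitted maximal effect; 100% = response of the positive control SU9516; nearly all actives have a fitted effect of over 60% in size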
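alpha7betagal+/- myoblasts (passage 13, 250/well) treated 48 h at 37C with compounds at 1:260 dilution of DMSO stock. Lysed, then beta-galactosidase activity read as FDG fluorescence (ex 480/em 540) after 30 min, with pre-read for autofluorescence.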
Glioma ERSR ind: induces the endoplasmic reticulum stress response in human glioma cells; Potency, µM, inactives show at the top dose activation, usual class: activators; U87-MG GRP78 promoter luciferase reporter, 16 h; hit rate 0.02% among 420,000; AID 602332; further: potency means the concentration at half of the fitted maximal effect; series mostly up to about 76 µM; % of control where 0% means no effect; nearly all actives have a fitted effect of over 35% in size
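Stably transfected U87-MG human glioma cells carrying a GRP78-based luminescent sensor were seeded at 1000 cells/well, pin-dosed with compounds and incubated 16 h. Luciferase reagent was then added, and end-point luminescence was read after 10 min at room temperature.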
N370S GC: inhibitors or activators of N370S glucocerebrosidase for Gaucher disease; Potency, µM (top dose mostly 59.4 µM), for inactives: at the top dose activity change, negative = inhibition, usual class: inhibitors; P04062; hit rate 0.092% among 330,000; N370S GC spleen homogenate, 4MU-glucoside fluorescence;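 further: potency means the concentration at half of the fitted maximal effect; 0% = full enzyme activity and -100% = no enzyme basal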
Anesthetic bind: binds horse apoferritin like a general anesthetic; P02791; hit rate 0.074% among 350,000; AID 485281; Potency, µM (doses to about 77.5 µM), for inactives: at the highest dose activity change, negative = displacement, usual class: inhibitors; apoferritin/1-aminoanthracene competitive binding, fluorescence; further: potency means the concentration at half of the fitted maximal effect; on the % scale 0 is the no-effect control and ±100 the full control effect; nearly all actives have a fitted effect of over 20% in size
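Apoferritin-based anesthetic binding model; compound displacement of fluorescent 1-AMA measured as endpoint fluorescence after 10 minutes at room temperature, scaled to free-ligand and complex controls.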
ClpP mod: qHTS Assay for Activators of ClpP. hit rate 1.9% among 340,000. Potency, µM (series often up to 57.5 µM), inactives show at the highest dose activity change, negative = active. AID 651965, 2013. purified B. subtilis ClpP, FRET peptide cleavage, 20 min. ATP-dependent Clp protease proteolytic subunit (Bacillus subtilis (strain 168)), P80244; active means well fitted falling curve with a large enough effect; inconclusive means small, poorly fitted or top-dose-only effect; inactive means no such curve, though single readings can be large or run the other way; further: potency means the concentration at half of the fitted maximal effect; the source files actives as falling curves though it sought activators and does not explain the sign; nearly all actives have a fitted effect of over 65% in size
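FRET quenching reversal measured ClpP activation: 10 microg/mL B. subtilis ClpP at pH 8 with the FRET-FV decapeptide, read at 430 nm after 320 nm excitation. The 20-min minus 0-min signal was scaled between DMSO/no-enzyme wells and ADEP (5.8 microM final).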
CBFb RUNX1 block: blocks binding between human CBF-beta and RUNX1 | Q01196+Q13951 | AlphaScreen CBFb-His/RUNX1-biotin binding, biochemical | Potency, µM (series often up to 59.8 µM), for the others: at the top dose activity, negative = inhibition, hits mostly inhibitors | 230,000 tested, under 10 active | AID 1477; further: % of control where 0% means no effect
Target sequence (Q01196 whole entry, looked up): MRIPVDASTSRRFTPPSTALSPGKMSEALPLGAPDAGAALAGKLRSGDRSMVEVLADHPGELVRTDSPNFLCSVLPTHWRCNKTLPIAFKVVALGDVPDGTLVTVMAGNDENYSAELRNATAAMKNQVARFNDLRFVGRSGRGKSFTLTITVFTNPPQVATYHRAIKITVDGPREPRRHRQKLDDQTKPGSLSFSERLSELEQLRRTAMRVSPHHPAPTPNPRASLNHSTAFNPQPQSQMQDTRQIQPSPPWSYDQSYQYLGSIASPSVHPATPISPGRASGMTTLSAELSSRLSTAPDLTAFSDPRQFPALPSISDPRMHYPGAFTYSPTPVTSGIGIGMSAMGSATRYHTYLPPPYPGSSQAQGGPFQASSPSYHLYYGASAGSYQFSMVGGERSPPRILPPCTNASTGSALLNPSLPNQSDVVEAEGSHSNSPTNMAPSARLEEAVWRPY
Target sequence (Q13951 whole entry, looked up): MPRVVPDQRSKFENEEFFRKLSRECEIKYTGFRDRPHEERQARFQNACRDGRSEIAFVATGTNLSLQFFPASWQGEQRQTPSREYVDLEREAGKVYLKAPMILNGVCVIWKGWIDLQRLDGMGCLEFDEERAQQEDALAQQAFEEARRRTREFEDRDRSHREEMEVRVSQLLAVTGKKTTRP
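His-tagged CBF-beta and biotinylated RUNX1 (30 nM each) were premixed 20 min at room temperature, exposed to compound for 15 min, then given nickel-chelate and streptavidin AlphaScreen beads (50 ng each). After 90 min, AlphaScreen signal was read.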
* marks the source's active call; other numbers are inactive results; ? = inconclusive; / = not tested or not shown; ! = a repeat was not active; [ ] = dose if it differs, or a comment. Unless noted, the call rests on the fitted dose curve; in most records, active means well fitted curve in the direction sought with a large enough effect; inconclusive means small, poorly fitted or top-dose-only effect, or another doubt; inactive means no such curve, though single readings can be large; an effect the other way counts as inactive or inconclusive.

SMILES	Integrin act MD	Glioma ERSR ind	N370S GC	Anesthetic bind	ClpP mod	CBFb RUNX1 block
CC(C)(O)C#Cc1ccc(C(=O)NCCN2Cc3ccccc3OC(c3ccccc3F)C2)o1 (stereo not drawn)	/	-4%	/	/	/	/
CS(=O)(=O)Nc1cc(C(=O)N2CCNC(=O)C2)c2c(c1)ncn2CCc1ccccc1	/	-8%	/	/	/	/
O=C1C(Nc2ccccc2)=C/C(=N/S(=O)(=O)c2cccs2)c2ccccc21	-47%	-11%	16%	-4%	11µM*	/
CCOC(=O)c1c(NC(=O)CSc2ccccc2C(=O)O)sc(C)c1C	11%	-5%	12%	-14%	16µM*	-3%
Cc1ccc(C(=O)NCCc2nnc3n2CCN(Cc2ccc4ccccc4c2)CC3)c(C)c1	/	2%	/	/	/	/
CCc1nc(N)c(C#N)c(-c2cccnc2)c1C	6%	-5%	4%	16%	-23%	16%
CCN(CC)C(=O)Cn1cc(S(=O)(=O)CC(=O)Nc2ccc(F)cc2F)c2ccccc21	-4%	-3%	-5%	-8%	-5%	/
CCOc1cc(S(=O)(=O)NCCc2ccc(OC)c(OC)c2)c(OCC)cc1-n1cnnn1	0%	-5%	12%	-9%	-2%	4%
COc1cccc2cc(-c3nc(-c4ccccc4)c(C)s3)c(=O)oc12	/	-4%	/	/	-4%	/
CC(C)N(C(=O)COC(=O)c1cc(Cl)cc(Cl)c1N)C(C)C	10%	-3%	?	-10%	16µM*	10%
Cc1ccc(N2CCN(C(=O)c3cnc(N4CCCCC4)c4ccccc34)CC2)c(C)c1	/	-3%	/	49%	35µM*	/
CCn1c2ccccc2c2cc(C3C(C#N)=C(C)NC(C)=C3C#N)ccc21	-12%	-3%	2%	4%	16µM*	0%
O=C(Cc1ccc(-c2ccccc2)cc1)NO	/	3%	/	/	-4%	/
COc1ccccc1C(=O)N[C@@H]1c2ccccc2C2(CCN(Cc3ccc(C)o3)CC2)[C@H]1O	/	-4%	/	/	/	/
COc1ccccc1-n1cc(C(=O)NCCN2Cc3ccccc3OC(c3ccsc3)C2)cn1 (stereo not drawn)	/	2%	/	/	/	/
CCOc1ccc(NS(=O)(=O)c2ccc3[nH]cc(C(=O)NCc4ccco4)c(=O)c3c2)cc1	/	-5%	/	?	0%	/
CCn1cc(/C=N/NS(=O)(=O)c2ccc(OC)cc2)c(C)n1	23%	-3%	4%	-10%	32µM*	5%
COCC1CCCN(Cc2ccc3c(c2)CN(C(=O)c2ccc(-c4ccc(C)o4)cc2)CCO3)C1 (stereo not drawn)	/	-5%	/	/	/	/
CCN1CCN(CC(=O)Nc2c(OC)cccc2OC)CC1	-5%	-6%	-13%	-10%	22µM*	/
O=S(=O)(c1ccc(Cl)cc1)N1CCN(c2nc(-c3ccc(Cl)cc3)nc3ccccc23)CC1	/	-3%	/	/	/	/
O=[N+]([O-])c1ccc(/C=C2\C=C(C(O)c3ccc([N+](=O)[O-])cc3)c3ccccc32)cc1 (stereo not drawn)	/	-4%	/	/	-3%	/
CCOc1ccc(NC(=O)CSc2nnnn2C2CC2)cc1S(=O)(=O)N1CCCC1	-17%	-1%	/	/	0%	/
CCCCCCCCCCCCCCOS(=O)(=O)O	/	-3%	-8%	-23%	/	11%
c1ccc(-c2nc(-n3nc4ccccc4n3)nc3ccccc23)cc1	0%	-4%	?	?	35µM*	1%
Cc1cccc(NS(=O)(=O)c2ccccc2)n1	-8%	-4%	-10%	-6%	20µM*	5%
SMILES	Integrin act MD	Glioma ERSR ind	N370S GC	Anesthetic bind	ClpP mod	CBFb RUNX1 block
CCc1noc(C)c1C(=O)N1CCOc2ccc(CN3CCN(c4ccccn4)CC3)cc2C1	/	-6%	/	/	/	/
CCCn1nc(C(=O)Nc2ccc(S(=O)(=O)Nc3nccs3)cc2)c2ccccc2c1=O	5%	3%	-2%	-16%	25µM*	-6%
CN(C)C(=O)COC(=O)c1cc(Cl)cc(Cl)c1N	0%	-3%	25%	129%	?	2%
C#Cc1cccc(C(=O)NCc2nc(-c3cccc(NC(=O)c4ccccn4)c3)oc2C)c1	/	-1%	/	/	/	/
Cc1csc(C(C)N(C)C(=O)c2cc(NC(=O)C3CCC3)c3c(c2)nc(-c2ccncc2)n3C)n1 (stereo not drawn)	/	-7%	/	/	/	/
O=C(c1cccc(F)c1)N1CCC(N2CCOCC2)CC1	27%	-4%	/	-14%	14µM*	-7%
Fc1cccc2sc(Nc3nc4cc5c(cc4s3)OCCO5)nc12	-21%	-7%	2%	43%	288%	2%
CCOc1ccc(/C=C/C(=O)Nc2ccc(OC)cc2[N+](=O)[O-])cc1	19%	-1%	-1%	-6%	10µM*	-8%
Cc1cccc(CSCCNC(=S)Nc2ccccc2)c1	6%	-2%	7%	-3%	25µM*	-6%
CCC1(C)Cc2ccccc2C(Nc2c(C)n(C)n(-c3ccccc3)c2=O)=N1 (stereo not drawn)	19%	-3%	-1%	-13%	14µM*	2%
COc1ccc(-c2[nH]c(-c3ccc(O)cc3)nc2-c2ccccc2)cc1	/	0%	/	51%	7.9µM*	/
Cc1cccc(N2C(N)=C(C#N)C(C#N)(C#N)C2c2ccccc2)c1 (stereo not drawn)	-1%	3%	?	?	14µM*	/
N#Cc1nc(-c2ccc(OCc3ccccc3)cc2)oc1N1CCC(C(N)=O)CC1	3%	-5%	-18%	-4%	3.5µM*!	0%
COc1ccc(-c2cc(C(F)(F)F)nc(NCCc3ccccc3)n2)cc1OC	/	-3%	/	25%	-22%	/
O=[N+]([O-])c1ccc2nc(CO)[nH]c2c1	/	-5%	/	/	1%	/
CSc1ncccc1C(=O)NCC1Cc2cc(-c3cnccn3)ccc2O1 (stereo not drawn)	/	-4%	/	/	/	/
COc1ccc(N(Cc2cc3ccc(C)cc3[nH]c2=O)C(=O)C2CCCO2)cc1 (stereo not drawn)	-20%	-6%	-4%	0%	/	-3%
CCN(C(=O)CSc1nnc(-c2cccs2)n1N)c1c(N)n(Cc2ccccc2)c(=O)[nH]c1=O	-11%	-4%	-18%	/	35µM*	/
COc1ccc(-c2cc(C(=O)NCCN3CCOCC3)c3ccccc3n2)cc1	13%	-1%	-4%	36%	35µM*	6%
COc1cccc(/C=C/C(=O)OCC(=O)Nc2cc(C(F)(F)F)ccc2Cl)c1	27%	-6%	12%	-19%	35µM*	16%
CN(C)S(=O)(=O)c1cccc(NC(=O)c2cc(-c3cccs3)nc3ccccc23)c1	-19%	5%	-3%	4%	16µM*	-9%
CC(C)(C)n1ncc2c(=O)n(Cc3c(F)ccc(F)c3Cl)cnc21	/	-4%	/	/	/	/
